# Targets with a hit are over-represented here; the source holds about 8,800 in all. About 0.5% of all pairs of compound and target were hits. A number with no mark means an inactive call.
# Key:
# Test in all cases: log2 fold change, soluble protein after heating vs DMSO (PISA); higher = thermal stabilisation; K562 lysate, 10 uM; active = over 0.2 and 3.5 SD of the protein, either way, in both replicates (recomputed)
# erlotinib = compound: C#Cc1cccc(Nc2ncnc3cc(OCCOC)c(OCCOC)cc23)c1 [erlotinib]
# Procedure, shortened: (§1)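 Quantification was by TMTpro 16plex LC-MS/MS with equalised channel sums, applied to the supernatant after 21,000xg for 90 min. Samples were crude K562 extract at 1 mg/mL protein in PBS pH 7.4 with 1 mM MgCl2, treated with 10 μM compound for 30 min, heated for 3 min across 48°C-58°C, pooled and brought to 0.5% NP-40 at 4°C. Values are log-two fold changes in thermal stability relative to solvent controls, from duplicates.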
# [1] = compound: C/C(=N\NC(=O)C1=CC(=CC=C1)S(=O)(=O)N2CCOCC2)/C3=C(C=CC(=C3)Cl)O
# Procedure, shortened: as §1
# [2] = compound: C1=CC(=CC=C1C2=NC3=C(N2)C=C(C=C3)C(=O)N)OC4=CC=C(C=C4)Cl
# Procedure, shortened: as §1
# [3] = compound: C1=CC2=C(C=CC(=C2)/C=C\3/C(=O)NC(=NCC4=CC=CS4)S3)N=C1
# Procedure, shortened: as §1
# [4] = compound: C1=CC=C(C=C1)C2=NC(=C(N2)C3=CC=NC=C3)C4=CC(=C(C=C4)Cl)O
# Procedure, shortened: as §1
# [5] = compound: C1=CC=C2C(=C1)C3=NNC4=CC=CC(=C43)C2=O
# Procedure, shortened: as §1
# [6] = compound: C1CCN(C1)C(=O)NC2=CC=CC(=C2)NC3=NC=C(C(=N3)NCCC4=CN=CN4)Br
# Procedure, shortened: as §1
# [7] = compound: C1CN(CCC1(CC2=CC=C(C=C2)Cl)N)C3=NC=NC4=C3C=CN4
# Procedure, shortened: as §1
# IRAK-1-4 Inhibitor I = compound: C1COCCN1CCN2C3=CC=CC=C3N=C2NC(=O)C4=CC(=CC=C4)[N+](=O)[O-] [IRAK-1-4 Inhibitor I]
# Procedure, shortened: as §1
# [8] = compound: CC(=O)c1cnc2ccc(-c3cc(Cl)c(O)c(Cl)c3)nc2c1N[C@H]1CC[C@H](CN(C)C)CC1
# Procedure, shortened: as §1
# ralimetinib = compound: CC(C)(C)Cn1c(N)nc2ccc(-c3[nH]c(C(C)(C)C)nc3-c3ccc(F)cc3)nc21 [ralimetinib]
# Procedure, shortened: as §1
# [9] = compound: CC(C)(O)CC(=O)NCCn1ccc2ncnc(Nc3ccc(Oc4cccc(C(F)(F)F)c4)c(Cl)c3)c21
# Procedure, shortened: as §1
# [10] = compound: CC(C)C1=C2N=C(C=C(N2N=C1)NCC3=CC=CC=C3)NCCCCCCN
# Procedure, shortened: as §1
# [11] = compound: CC1=C(C(CC(=O)N1)C2=CC=C(C=C2)C(F)(F)F)C(=O)NC3=C(C=C4C(=C3)C=NN4)F
# Procedure, shortened: as §1
# [12] = compound: CC1=C(C2=C(C=C1)C(=O)C3=CC=CC=C3N2CCCN)C
# Procedure, shortened: as §1
# [13] = compound: CC1=C(C=C(C=C1)NC(=O)C2=CC(=CC=C2)C(C)(C)C#N)NC3=CC4=C(C=C3)N=CN(C4=O)C
# Procedure, shortened: as §1
# [14] = compound: CC1=C(C=C(C=C1)NC(=O)C2=CC(=CC=C2)N(C)C)NC(=O)C3=CC=C(C=C3)O
# Procedure, shortened: as §1
# [15] = compound: CC1=CC=C(C=C1)SC2=C3C=C(SC3=CN=C2)C(=O)N
# Procedure, shortened: as §1
# [16] = compound: C1=CC2=NC=CN=C2C=C1/C=C/3\C(=O)NC(=O)S3
# Procedure, shortened: as §1
# ibrutinib = compound: C=CC(=O)N1CCC[C@@H](n2nc(-c3ccc(Oc4ccccc4)cc3)c3c(N)ncnc32)C1 [ibrutinib]
# Procedure, shortened: as §1
# UniProt P24311, sequence (P24311 whole entry, looked up): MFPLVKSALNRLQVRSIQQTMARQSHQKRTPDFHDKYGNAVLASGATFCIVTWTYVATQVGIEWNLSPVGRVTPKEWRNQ
# UniProt Q6P3S1, sequence (Q6P3S1 whole entry, looked up): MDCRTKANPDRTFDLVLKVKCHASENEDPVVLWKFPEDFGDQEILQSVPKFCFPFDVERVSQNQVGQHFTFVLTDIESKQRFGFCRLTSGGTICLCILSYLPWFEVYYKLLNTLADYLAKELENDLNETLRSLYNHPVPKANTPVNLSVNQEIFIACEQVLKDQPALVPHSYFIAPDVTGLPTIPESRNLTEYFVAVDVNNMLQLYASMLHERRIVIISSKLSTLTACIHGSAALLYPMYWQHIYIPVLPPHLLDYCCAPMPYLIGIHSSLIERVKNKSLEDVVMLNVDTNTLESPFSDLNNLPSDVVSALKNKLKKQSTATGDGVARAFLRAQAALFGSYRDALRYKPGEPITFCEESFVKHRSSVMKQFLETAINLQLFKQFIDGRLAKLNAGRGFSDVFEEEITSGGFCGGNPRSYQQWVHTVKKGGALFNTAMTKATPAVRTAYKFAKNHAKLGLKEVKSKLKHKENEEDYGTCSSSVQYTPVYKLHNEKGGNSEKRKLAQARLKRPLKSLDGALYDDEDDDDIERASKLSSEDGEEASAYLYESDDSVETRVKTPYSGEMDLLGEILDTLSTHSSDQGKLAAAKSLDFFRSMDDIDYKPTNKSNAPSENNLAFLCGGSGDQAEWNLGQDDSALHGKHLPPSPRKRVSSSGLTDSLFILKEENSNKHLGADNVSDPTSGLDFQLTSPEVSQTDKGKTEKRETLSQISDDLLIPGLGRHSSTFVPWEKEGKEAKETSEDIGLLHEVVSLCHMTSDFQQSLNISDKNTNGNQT
# UniProt Q9NQI0, sequence (Q9NQI0 whole entry, looked up): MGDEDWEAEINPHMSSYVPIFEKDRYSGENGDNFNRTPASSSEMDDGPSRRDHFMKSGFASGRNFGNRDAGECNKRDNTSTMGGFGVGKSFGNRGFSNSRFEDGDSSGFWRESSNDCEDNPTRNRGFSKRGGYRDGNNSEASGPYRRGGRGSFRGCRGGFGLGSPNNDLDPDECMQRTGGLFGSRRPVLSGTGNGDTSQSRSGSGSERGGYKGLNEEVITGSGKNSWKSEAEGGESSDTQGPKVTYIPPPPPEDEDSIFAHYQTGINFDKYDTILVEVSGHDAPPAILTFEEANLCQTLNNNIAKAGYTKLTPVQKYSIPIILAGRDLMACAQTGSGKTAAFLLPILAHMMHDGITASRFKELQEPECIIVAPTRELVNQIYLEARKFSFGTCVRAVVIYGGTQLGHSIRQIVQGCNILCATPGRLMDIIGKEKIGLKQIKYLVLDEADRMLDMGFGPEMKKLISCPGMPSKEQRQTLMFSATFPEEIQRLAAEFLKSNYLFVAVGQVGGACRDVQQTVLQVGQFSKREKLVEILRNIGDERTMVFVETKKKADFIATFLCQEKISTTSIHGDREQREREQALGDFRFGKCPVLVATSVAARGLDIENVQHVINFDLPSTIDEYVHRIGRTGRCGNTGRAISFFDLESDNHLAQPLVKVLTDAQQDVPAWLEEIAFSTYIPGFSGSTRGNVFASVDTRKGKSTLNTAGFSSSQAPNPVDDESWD
# UniProt Q7Z460, sequence (Q7Z460 whole entry, looked up): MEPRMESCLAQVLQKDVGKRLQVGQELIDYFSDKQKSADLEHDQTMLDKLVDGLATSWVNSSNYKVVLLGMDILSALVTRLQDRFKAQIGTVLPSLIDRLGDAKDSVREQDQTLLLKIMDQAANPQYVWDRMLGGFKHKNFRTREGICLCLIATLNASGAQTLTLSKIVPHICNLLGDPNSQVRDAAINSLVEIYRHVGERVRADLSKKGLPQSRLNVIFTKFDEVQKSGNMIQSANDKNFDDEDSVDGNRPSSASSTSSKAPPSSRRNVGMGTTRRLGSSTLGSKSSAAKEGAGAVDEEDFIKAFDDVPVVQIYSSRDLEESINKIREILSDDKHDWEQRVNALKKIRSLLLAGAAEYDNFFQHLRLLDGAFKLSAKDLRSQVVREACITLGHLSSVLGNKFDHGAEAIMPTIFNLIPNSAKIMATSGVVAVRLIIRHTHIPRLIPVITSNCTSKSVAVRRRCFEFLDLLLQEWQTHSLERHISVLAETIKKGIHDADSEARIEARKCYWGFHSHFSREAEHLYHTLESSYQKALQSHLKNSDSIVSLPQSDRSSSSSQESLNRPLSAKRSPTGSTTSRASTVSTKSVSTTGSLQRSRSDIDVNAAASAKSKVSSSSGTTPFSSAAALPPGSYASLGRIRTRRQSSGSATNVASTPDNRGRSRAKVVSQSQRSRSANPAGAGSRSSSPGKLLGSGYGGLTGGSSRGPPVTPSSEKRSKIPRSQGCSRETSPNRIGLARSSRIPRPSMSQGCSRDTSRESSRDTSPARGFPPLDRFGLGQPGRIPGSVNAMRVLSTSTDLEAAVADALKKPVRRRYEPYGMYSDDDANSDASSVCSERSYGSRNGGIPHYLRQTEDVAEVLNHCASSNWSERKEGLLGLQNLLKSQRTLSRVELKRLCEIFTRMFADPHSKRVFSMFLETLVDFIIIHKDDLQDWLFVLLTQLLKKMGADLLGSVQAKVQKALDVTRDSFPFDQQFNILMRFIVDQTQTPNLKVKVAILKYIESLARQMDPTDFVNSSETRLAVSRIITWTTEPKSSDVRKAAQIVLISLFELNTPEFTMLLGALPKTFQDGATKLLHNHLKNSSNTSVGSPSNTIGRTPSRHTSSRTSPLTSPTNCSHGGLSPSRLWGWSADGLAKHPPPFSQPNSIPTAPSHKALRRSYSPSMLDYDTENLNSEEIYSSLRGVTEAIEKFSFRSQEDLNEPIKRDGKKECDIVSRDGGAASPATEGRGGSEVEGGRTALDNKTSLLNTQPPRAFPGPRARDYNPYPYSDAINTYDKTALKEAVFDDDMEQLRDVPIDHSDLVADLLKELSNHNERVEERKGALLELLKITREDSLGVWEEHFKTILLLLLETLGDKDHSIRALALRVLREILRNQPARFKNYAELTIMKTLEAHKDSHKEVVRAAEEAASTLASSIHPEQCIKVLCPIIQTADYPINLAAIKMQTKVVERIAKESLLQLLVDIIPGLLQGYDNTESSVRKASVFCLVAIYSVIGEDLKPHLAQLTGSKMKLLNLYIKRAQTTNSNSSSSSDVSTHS
# UniProt P09622, sequence (P09622 whole entry, looked up): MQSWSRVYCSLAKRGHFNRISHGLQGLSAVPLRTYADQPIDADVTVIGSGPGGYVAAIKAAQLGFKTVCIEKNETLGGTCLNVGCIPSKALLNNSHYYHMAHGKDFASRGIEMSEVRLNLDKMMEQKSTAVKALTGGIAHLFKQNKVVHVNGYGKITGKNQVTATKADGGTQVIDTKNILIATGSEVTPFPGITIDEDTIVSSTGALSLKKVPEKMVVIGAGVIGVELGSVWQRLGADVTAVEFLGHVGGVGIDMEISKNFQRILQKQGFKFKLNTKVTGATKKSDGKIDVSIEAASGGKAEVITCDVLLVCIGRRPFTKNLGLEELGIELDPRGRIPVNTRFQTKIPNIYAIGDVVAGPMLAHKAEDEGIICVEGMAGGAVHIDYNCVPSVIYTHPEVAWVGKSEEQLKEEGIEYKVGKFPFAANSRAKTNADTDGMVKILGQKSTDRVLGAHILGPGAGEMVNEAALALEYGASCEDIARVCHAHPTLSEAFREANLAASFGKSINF
# UniProt O60716, sequence (O60716 whole entry, looked up): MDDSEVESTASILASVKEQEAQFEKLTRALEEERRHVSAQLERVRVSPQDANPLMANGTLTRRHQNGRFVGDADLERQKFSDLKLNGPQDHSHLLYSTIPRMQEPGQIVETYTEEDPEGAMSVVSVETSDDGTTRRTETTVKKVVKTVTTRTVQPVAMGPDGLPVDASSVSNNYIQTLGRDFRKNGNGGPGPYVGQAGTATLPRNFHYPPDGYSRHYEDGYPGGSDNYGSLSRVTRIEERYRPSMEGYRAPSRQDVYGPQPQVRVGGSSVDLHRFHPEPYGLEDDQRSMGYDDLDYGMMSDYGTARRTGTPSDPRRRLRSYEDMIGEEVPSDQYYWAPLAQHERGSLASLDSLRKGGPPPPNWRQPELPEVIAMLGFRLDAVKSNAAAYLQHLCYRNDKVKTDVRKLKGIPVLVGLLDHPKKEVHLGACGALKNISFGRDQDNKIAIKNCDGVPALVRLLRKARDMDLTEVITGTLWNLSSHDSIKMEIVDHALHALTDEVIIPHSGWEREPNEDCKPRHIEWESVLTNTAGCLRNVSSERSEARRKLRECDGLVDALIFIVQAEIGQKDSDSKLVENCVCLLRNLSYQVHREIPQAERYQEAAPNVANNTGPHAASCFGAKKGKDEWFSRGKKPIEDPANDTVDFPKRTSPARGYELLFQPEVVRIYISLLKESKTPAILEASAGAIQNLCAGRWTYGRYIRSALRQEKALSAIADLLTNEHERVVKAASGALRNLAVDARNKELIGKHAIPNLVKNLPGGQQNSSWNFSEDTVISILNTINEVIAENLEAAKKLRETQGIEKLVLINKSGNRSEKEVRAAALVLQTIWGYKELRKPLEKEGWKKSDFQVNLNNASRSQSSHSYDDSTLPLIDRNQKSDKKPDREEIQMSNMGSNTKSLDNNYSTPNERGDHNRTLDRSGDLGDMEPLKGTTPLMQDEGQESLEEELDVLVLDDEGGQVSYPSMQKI
# UniProt Q6P3W2, sequence (Q6P3W2 whole entry, looked up): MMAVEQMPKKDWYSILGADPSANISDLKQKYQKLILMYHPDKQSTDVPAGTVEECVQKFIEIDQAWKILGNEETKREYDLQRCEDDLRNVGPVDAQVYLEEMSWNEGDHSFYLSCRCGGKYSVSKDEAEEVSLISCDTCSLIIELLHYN
Target,log2 fold change (erlotinib),log2 fold change [1],log2 fold change [2],log2 fold change [3],log2 fold change [4],log2 fold change [5],log2 fold change [6],log2 fold change [7],log2 fold change (IRAK-1-4 Inhibitor I),log2 fold change [8],log2 fold change (ralimetinib),log2 fold change [9],log2 fold change [10],log2 fold change [11],log2 fold change [12],log2 fold change [13],log2 fold change [14],log2 fold change [15],log2 fold change [16],log2 fold change (ibrutinib)
DCTN1 isoform 4 (UniProt Q14203),-0.021,-0.166,0.065,-0.109,0.098,0.126,-0.141,0,0.02,0.089,0.114,-0.076,0.1,-0.074,-0.11,0.044,0.036,-0.029,–,–
COX7B (UniProt P24311),-0.024,0.026,0.009,-0.011,-0.003,0.022,-0.085,0.022,0.025,-0.016,0.014,-0.09,0.008,-0.046,-0.144,0.018,0.039,0.02,–,–
DENND1B (UniProt Q6P3S1),-0.08,0.153,-0.13,0.04,0.019,0.007,–,–,0.014,-0.034,-0.039,-0.114,-0.087,0.151,0.174,0.031,-0.003,0.011,0.19,0.405
CLASP1 (UniProt Q7Z460),0.042,0.082,-0.029,-0.022,0.026,-0.041,-0.035,0.02,0.029,0.013,0.02,0.024,0.01,0.018,0.004,0.02,0.036,0.001,0.01,–
DNAH5 (UniProt Q8TE73),-0.006,-0.008,0,-0.024,0.004,-0.056,–,–,-0.015,-0.009,-0.045,-0.138,0.076,0.062,0.014,–,0.019,0.086,0.015,-0.064
CHFR (UniProt Q96EP1),-0.011,0.179,0.066,-0.068,-0.027,0.257,-0.023,-0.013,-0.011,0.158,0.007,-0.049,-0.047,0.003,-0.06,-0.021,0.031,0.102,–,–
DDX4 (UniProt Q9NQI0),-0.043,0.165,-0.112,-0.028,0.114,-0.004,0.002,0.011,-0.109,-0.004,0.04,0.087,-0.032,0.008,0.1,–,-0.051,-0.026,-0.055,0.019
DNAAF5 (UniProt Q86Y56),-0.008,0.041,-0.062,-0.057,-0.016,-0.08,-0.003,0.007,-0.039,0.032,0.074,-0.049,-0.043,-0.002,-0.005,-0.035,0.047,0.061,0.021,-0.043
DNAJC24 (UniProt Q6P3W2),0.034,-0.069,0.021,0.011,0.016,0.081,0.01,0.01,-0.055,-0.12,-0.052,0.113,-0.067,-0.048,0.064,0.031,0.047,0.064,–,–
CYP2S1 isoform 2 (UniProt Q96SQ9),-0.026,-0.291,-0.018,-0.096,0.07,-0.123,-0.198,0.08,-0.044,0.146,0.048,0,0.061,–,-0.084,-0.028,0.07,-0.229,–,–
CLUH (UniProt O75153),-0.011,0.018,-0.006,0.051,-0.013,-0.014,-0.009,-0.005,-0.007,0.093,0.008,-0.004,-0.044,-0.01,0,-0.001,0.006,0.008,0.21,–
DBF4 (UniProt Q9UBU7),0.03,0.056,0.005,-0.033,0.098,-0.058,-0.068,-0.022,0.04,–,-0.048,-0.017,-0.01,-0.062,-0.058,-0.012,-0.042,–,-0.342 (active),-0.06
DLD (UniProt P09622),0.014,0,0.022,-0.01,0.004,0.007,0.008,0.006,0.026,0.003,-0.006,-0.016,-0.013,-0.03,-0.006,0.049,-0.007,0.004,0.025,0.003
CTNND1 isoform 3 (UniProt O60716),-0.002,-0.039,-0.024,-0.045,0.087,-0.093,0.009,0.022,0.004,0.001,-0.058,-0.028,0,0.006,-0.036,-0.016,0.032,-0.025,0.003,0.01
CNNM2 (UniProt Q9H8M5),-0.109,-0.206,0.038,0.058,-0.106,-0.029,0.045,0.201,0.098,0.004,0.31,0.348 (active),0.048,–,-0.031,-0.054,-0.157,-0.015,–,–
CLCN3 isoform 2 (UniProt P51790),0.003,0.083,-0.061,-0.005,-0.042,0.013,-0.032,0.029,0.068,0.029,0.02,-0.032,-0.035,-0.017,-0.066,0.029,0.048,-0.013,-0.004,–
CLPTM1L (UniProt Q96KA5),-0.019,0.014,-0.143,-0.01,-0.052,-0.197,-0.059,0.091,-0.01,-0.011,0.041,-0.041,0.048,0.058,0.081,-0.024,0.039,-0.005,0.009,–
